Screening data (PubChem)
ssDAF-12 act: S. stercoralis DAF-12 nuclear receptor activators, primary screen, cell-based, luminescence, HEK293, GRIP1 co-expression, lit1-tk-luc. Nuclear hormone receptor DAF-12 (Strongyloides stercoralis). HEK293 ssDAF-12/GRIP1 lit1-tk-luc reporter; % of 3 µM dafachronic acid response. activation, % at 6.8 µM. 1% of 370,000 active;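 active means activation above the mean over all tested compounds plus 3 SD, cut at about 0.9% in these data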;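 further: 0% = DMSO-only wells and 100% = 3 µM delta7-dafachronic acid wells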
DAX1 inh: DAX1 (NR0B1) inhibitors on StAR promoter, primary screen, cell-based, luminescence, SF-1 (NR5A1), full-length DAX-1; HEK293T StAR-luciferase reporter, SF-1/DAX-1 repression relief; inhibition, % at 6.8 µM; 1.1% of 370,000 active; AID 652010, 2013;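 active means inhibition above the mean over all tested compounds plus 3 SD, cut at about 3.6% in these data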;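 further: 0% = DAX-1 cells with DMSO and 100% = cells lacking DAX-1 with DMSO; higher inhibition means more luminescence from relief of DAX-1 repression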
hgDAF-12 ag: H. glycines DAF-12 receptor agonists, primary screen, cell-based, luminescence, HEK293, GAL4 fusion, UAS-luciferase. Nuclear hormone receptor DAF-12 (Heterodera glycines), GAL4 fusion. HEK293 GAL4-hgDAF12 UAS-luciferase reporter, agonist luminescence; normalized to butyrate control. activation, % at 6.8 µM. 1.8% of 370,000 active;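 active means activation above a cutoff set at the mean of all screened compounds plus 3 SD, cut at about 10% in these data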;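 further: 0% = DMSO wells and 100% = sodium butyrate wells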
hcDAF12 agonist: H. contortus DAF-12 nuclear receptor activators, primary screen, cell-based, luminescence, HEK293, lit1-tk-luc reporter; HEK293 hcDAF-12 lit1-tk-luc reporter; 0% DMSO, 100% Δ7-dafachronic acid; activation, % at 6.8 µM; 1.4% of 370,000 active; AID 652067, 2013;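 active means activation above the mean of all tested compounds plus 3 SD, cut at about 5.5% in these data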;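 further: 100% = response to 3 µM Δ7-dafachronic acid high control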
SMARCA2 activ: SMARCA2 (BRM) function activators, primary screen, cell-based, luminescence, high throughput; MG213 cells, MMTV-luciferase reporter, dexamethasone, overnight; activation, % at 9.1 µM; 1% of 370,000 active; in the data active means activation above about 7.8%;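 further: 0% = vehicle wells and 100% = reference activator wells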
DAX1 inh confirm: DAX1 (NR0B1) inhibitors relieving SF-1 repression, confirmation, cell-based, luminescence, HEK293T, full-length DAX-1, SF-1 activated StAR promoter | shares compounds with DAX1 inh | HEK293T StAR-promoter luciferase reporter, SF-1/DAX-1 repression | inhibition, % at 6.8 µM | 87% of 2,400 active | AID 652134, 2013;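 active means inhibition above the average of every tested compound plus 3 SD, cut at about 3.8% in these data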;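 further: 0% = DAX-1 cells with DMSO and 100% = no DAX-1 control cells with DMSO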
SF1 AF2mut Luc: StAR reporter signal changes without DAX1, counter-screen for DAX1 inhibitor project, cell-based, luminescence, AF-2 mutant SF-1, transactivation; shares compounds with DAX1 inh; HEK293 StAR-luciferase, SF-1 AF2 mutant; inhibition, % at 6.8 µM; 78% of 2,400 active; AID 652136, 2013;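 active means inhibition above the mean of all tested compounds plus 3 SD, cut at about 3% in these data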;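 further: 0% = DAX-1 transfected cells with DMSO and 100% = cells without DAX-1 with DMSO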
SMARCA2 conf: SMARCA2 (BRM) function activators, confirmation, cell-based, luminescence, triplicate; activation, % at 9.1 µM; MG213 cells, MMTV-luciferase with dexamethasone, overnight; MG213 cells expressing E1A, Rb sequestered; DMSO wells 0%, reference activator 100%; 30% of 3,500 active; shares compounds with SMARCA2 activ;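 active means activation above its plate's cutoff, the mean activation of tested wells plus 3 SD, cut at about 7.9% in these data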
GAL4-VP16 Luc: GAL4-VP16 luciferase reporter activation, counter-screen for SMARCA2 (BRM) activator project, cell-based, pG5luc, luminescence, high throughput; 41% of 3,500 active; HEK293 GAL4-VP16 pG5luc reporter; scaled: DMSO wells 0%, SAHA wells 100%; shares compounds with SMARCA2 activ; AID 686939, 2013; activation, % at 9.1 µM;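 active means activation above the solvent-only control well mean plus 3 SD, averaged across control plates, cut at about 5.2% in these data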
LXR ag: LXR agonists, Gal4 luciferase reporter, confirmation, counter-screen for hcDAF-12 agonist project, cell-based, luminescence, HEK293, H. contortus campaign | HEK293 Gal4-LXR tk-luc reporter, 24 h; normalized: DMSO 0%, positive control 100% | AID 743027, 2013 | shares compounds with hcDAF12 agonist | activation, % at 6.8 µM | 3,400 tested, under 10 active;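 active means mean percent activation of the reporter above a cutoff set as the average over tested compounds plus their standard deviation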
Target sequence (P55055 whole entry, looked up, the tested form may be a part): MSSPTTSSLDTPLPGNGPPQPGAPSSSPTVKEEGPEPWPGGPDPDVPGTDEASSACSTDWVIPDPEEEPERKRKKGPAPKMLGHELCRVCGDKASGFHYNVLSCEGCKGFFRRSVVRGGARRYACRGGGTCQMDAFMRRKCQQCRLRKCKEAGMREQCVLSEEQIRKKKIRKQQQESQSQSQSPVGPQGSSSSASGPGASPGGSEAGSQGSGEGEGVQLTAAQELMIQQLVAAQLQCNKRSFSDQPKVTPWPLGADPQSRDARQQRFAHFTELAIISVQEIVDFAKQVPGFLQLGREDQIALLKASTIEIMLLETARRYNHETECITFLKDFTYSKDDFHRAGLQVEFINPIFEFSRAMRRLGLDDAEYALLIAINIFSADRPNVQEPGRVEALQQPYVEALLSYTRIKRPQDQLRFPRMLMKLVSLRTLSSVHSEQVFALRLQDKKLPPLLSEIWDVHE
hcDAF12 conf: H. contortus DAF-12 receptor agonists, confirmation, cell-based, luminescence, HEK293, lit1-tk-luc, triplicate; HEK293 hcDAF-12 lit1-tk-luc reporter; % of Δ7-dafachronic acid response; shares compounds with hcDAF12 agonist; AID 743032, 2013; activation, % at 6.8 µM; 61% of 3,400 active;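 active means mean activation across triplicate tests above the threshold derived from the earlier primary screen, cut at about 5.5% in these data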;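 further: 0% = DMSO only wells and 100% = 3 µM Δ7-dafachronic acid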
hgDAF12 ag: H. glycines DAF-12 receptor agonists, confirmation, cell-based, luminescence, HEK293, GAL4-LBD fusion. HEK293 GAL4-hgDAF12 luciferase reporter, agonist mode; percent of butyrate response. activation, % at 6.8 µM. 80% of 3,300 active. shares compounds with hgDAF-12 ag;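 active means mean activation over triplicate wells above the hit cutoff derived from the earlier primary screen, cut at about 11% in these data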;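 further: 0% = DMSO low control and 100% = 2 mM sodium butyrate high control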
LXR ag 2: LXR agonists, Gal4 luciferase reporter, confirmation, counter-screen for hgDAF-12 agonist project, cell-based, luminescence, HEK293, H. glycines campaign | shares compounds with hgDAF-12 ag | 24 h | activation, % at 6.8 µM | 3,300 tested, under 10 active;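 active means mean activation of the triplicate above a set limit carried over from the primary screen, none filed active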
* = called active by the depositor; / = no result shown. Compounds with a hit are over-represented: about 4.2% of the library has one in this group of screens.

SMILES	ssDAF-12 act	DAX1 inh	hgDAF-12 ag	hcDAF12 agonist	SMARCA2 activ	DAX1 inh confirm	SF1 AF2mut Luc	LXR ag	hcDAF12 conf	hgDAF12 ag	LXR ag 2	others
COc1ccccc1-c1ccc(OCCCN2CCC(C(O)(c3ccccc3)c3ccccc3)CC2)cc1	-1	0	0	-2	-6	/	/	/	/	/	/
COc1ccc(CNC(=O)c2ccc(C(C)C)cc2)cc1	-1	6.8*	18*	4	11*	7.6*	5.7*	/	/	15*	1	SMARCA2 conf=7;GAL4-VP16 Luc=17*
Cn1c(-c2ccccc2)c(/C=N/NC(=O)c2ccc(O)cc2)c2ccccc21	0	4.5*	14*	1	2	12*	7.6*	/	/	22*	0
O=C(Nc1cnn(C23CC4CC(CC(C4)C2)C3)c1)c1cnn2cccnc12	1.2*	5.8*	14*	4	6	10*	5.9*	/	/	15*	1
Cc1ccc2nc(-c3ccc(NC(=O)CNC4CC4)cc3)sc2c1	2.4*	5.7*	21*	5	11*	14*	7.0*	/	/	15*	1	SMARCA2 conf=8.5*;GAL4-VP16 Luc=10*
C/C(=N/NC(=O)c1cccs1)c1cccc(N)c1	0	5.8*	16*	7.0*	3	5.5*	2	1	4	10	0
CC(C)(C)c1ccc(C(=O)Nc2ccccc2Cl)cc1	1.5*	7.7*	32*	10*	3	16*	6.5*	2	9.4*	19*	1
